From PubChem BioAssay AID1159506 (National Center for Advancing Translational Sciences (NCATS), 2015)
Over roughly 59,000 sequences, the read-out has its median near -0.00055; the lowest 2% begin near -2. The full list was thinned out, with the lowest values kept by preference.

Experiment: Identification of proteins required for the processing of the EWS-FLI1 nascent transcript;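 also: robust z of luciferase light less the median z of siRNAs with the same seed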
Conditions: TC32 Ewing sarcoma NR0B1-luc vs CMV-luc (EWS-FLI1 target promoter against control promoter), 48 h; screened at 20 nM (by protocol)
Outline: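 Genome-wide siRNA screen (Ambion v4.1, three siRNAs per gene, 20 nM final, RNAiMax) in Ewing sarcoma TC32 cells carrying NR0B1-promoter or CMV-promoter luciferase; OneGlo luciferase read 48 h post-transfection. Data normalized, z-score-MAD transformed and seed-adjusted.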

Row | Sequence | seed-corrected z-score
1 | UUUGUUGCAGAAUACAUAG against CTH | -13.9
2 | UACUGAUUCACAAUGACCU against RNF208 | -0.361
3 | UACAGUGCAGGAUCUUCUC against NBL1 | -0.461
4 | UUCUUUAUGCACAACUCCC against MYO1C | -2.91
5 | AUAGGCAUAUGGUUAGGCC against SS18 | -2.03
6 | UUACCAGAUAGGAUGAUCA against OR5P2 | 0.365
7 | UUGAUUUUCUCCUCCAUCC against JAKMIP1 | -0.126
8 | UUGUUUGCAGGAAGGGAGG against LOC643770 | -0.34
9 | UUCUUUUUGUCCAAACUCU against SLC25A25 | -0.247
10 | UUAUGUCUCAUGAGUCGGU against ZNF548 | -0.149
11 | AUGUUUGACAUUGUCCACG against KPNA2 | -2.38
12 | UAGUUGUUCAGCGAGGUCC against CEP250 | -0.0255
13 | UUCAAUACCAAAGAUAUUG against BTF3P16 | -2.14
14 | UCAAUGACAGCUAAUAGCC against ARL13A | -1.36
15 | UCCCUAACAAAGCAUGUAC against ISL1 | -0.138
16 | UCUGUUACUUCUGGUUUGC against BAAT | -0.229
17 | UUAUUGCAGAUCUGGAUCC against CYP2C9 | -2.3
18 | ACCUUGACCACACUUAUUU against VSTM2L | -1.03
19 | AAUUCGAUUAGAGAGUGUC against SENP5 | 0.00396
20 | UUCUCCAUCAUGCGAAUGG against FEN1 | 0.188
21 | AUAGUUAUCCUUUAAUAAC against SLC2A3 | -2.2
22 | AAUAAAUCCAUCCUUGUUC against GUCA1C | -0.429

Row | Sequence | seed-corrected z-score
23 | UAGUAUGCGGUGGUGAUGG against RAB3A | -0.77
24 | UACUGCUAGAUUGAGAUCC against KDM5D | -2.31
25 | AUCGCUGUUAAGAAGCUCC against CIITA | -0.918
26 | UAUCUCCACAUACCCGUUC against INHBA | -0.368
27 | UGCUUUCUCAGGGCAGCUC against ZFP42 | -0.0418
28 | UAGUUGAGAAGGUCGAAGU against SF3B5 | -2.5
29 | UCACGAAGGAGUCUAUUCC against PRTN3 | -3.15
30 | UACGUUUUCAGAGUAUCAC against PDCD10 | 0.491
31 | UCUGGUGAACGACUCUUGC against MGMT | 0.137
32 | UAUUCUACCUCGUACCUCC against TBC1D22B | -0.239
33 | UCCGUCGUCAGAAAGAUGC against DGCR2 | 0.0908
34 | ACAUAUACUGGUAACACUG against SH3GLB1 | -0.404
35 | UUUAGCAACAGAGUCCACC against MAP2K6 | 0.538
36 | UGCAUUUCUAUAUUCAACC against TLE4 | -0.442
37 | UGCUGAAACCUUGAUGUGC against CRTC3 | 1.11
38 | UUCCAUAGUAGUAGGAUCU against TMEM14B | 0.134
39 | AUACAUGCAGCUGUGGUUG against GABRB1 | -1.3
40 | UCAACCUUUACUGAAGGCC against ARNTL | -0.133
41 | AAACGUUUGGAGCCUCUUG against NOXO1 | -2.35
42 | UUGCUAAACAGGGCCUUGC against MCRS1 | 1.49
43 | AAGGUUUUCCGAGUAACUC against LYZL6 | 1.38
44 | AAGAGCAGUAUAGCCCUUG against FAM219B | -2.73

Row | Sequence | seed-corrected z-score
45 | GUUGUAUUCGUCGUCGUCC against NKX6-2 | 0.127
46 | UACAAUAAAAGAAGCAUCU against PIGY | 0.157
47 | ACAGAUAUUGUAAAUCUCC against TMEM14C | 0.508
48 | UUCGGUCUGCUAAUGCUGG against CNOT2 | 1.7
49 | UUCUCACUCAUGUUGCCUC against ZNF768 | 0.198
50 | ACAGCGUACAGCAAACACG against TMEM54 | -12
51 | AAGUUGGUGAUUAAUCUCC against DERL2 | -0.311
52 | UAGUAAAUGAACGAAGGCG against MAD2L1 | 0.0839
53 | AUAUCAUUUACUGACAUAG against DNAJB4 | -0.41
54 | UUUCUUAAUGGUGGUGCCC against SLC7A7 | -0.929
55 | UUCUUCUCGGCCUGUUUCC against RPL13A | 0.511
56 | UUGUAAUCAAAGUAGUAGC against PSMD8 | -5.85
57 | UUUGGUAAACUUCUGACUC against AFP | 0.408
58 | UUUAUGGGCUCUUUUGACG against ENPP5 | -0.349
59 | AGAGUUAAUUGGUAUGUCC against GIGYF1 | 0.0611
60 | UGAAGGCCAACCGCUCUGU against ALG1L6P | 0.486
61 | UCGUCUAAAACCAGGAUGC against ABCC3 | -0.496
62 | AGUUCAUUAAAUAAGGUCC against TMEM33 | 0.17
63 | AAACUGCUCGCUGUCAUUC against NCDN | -2.2
64 | AACAGUUUCUGCAUUCUUC against PARG | -0.336
65 | UCACGUUUCACCAAGAUGC against EIF4A3 | -2.2
66 | UUCUUGAUGAUCUUUAGCU against LONP1 | 0.0484

Row | Sequence | seed-corrected z-score
67 | UCAUUUUGAAUUGAAGAUG against FAM76A | 0.228
68 | AUAUUUCAUAUAGGCGAUG against PLA2G10 | -0.215
69 | UACUUUACGUUCUUCGAUC against PAGE4 | 0.246
70 | UCAUGUACACUGCUAAUUC against SLC30A10 | 0.696
71 | UGAAUAUCAACAGUCCCUC against ZNF731P | 0.959
72 | UUGCCUUCCAAGUUCUUUC against TNP2 | -0.491
73 | UAAGGUAAUGAUUACCACC against RBKS | -0.288
74 | UUCGCUGUCACUGUGGUUG against FAM134C | -1.48
75 | UUAGUGUGAAUAGUGAUUU against PODXL | 0.827
76 | UUAAACUCCACGUCGUCAG against SIRPB1 | -0.756
77 | UGAGAGUUAAAGGCCUUUC against ABHD14A | -2.97
78 | UAAAUGACAUGCAGGAUUG against C17orf102 | -0.0252
79 | UGAACGUCCCGUCUGAGUG against SCT | -0.424
80 | UUGAGAUAGGCUGAGACCU against TMPRSS4 | -0.502
81 | UGAGAUGAACUGAUCUUGC against OR10W1 | 0.324
82 | UCCGUUUCCACAUGGUCGC against TEKT4 | 0.747
83 | AAAGGGAUGCUCCAAGCGC against NME3 | 0.482
84 | AGAAGCAUCAUGGAGGUAG against COX14 | -1.26
85 | UCCUUGUCGAAAGAAGUGC against RMND5A | -3.27
